Results from PubChem BioAssay (NCI).
This is part of a sample that, as a whole, favours compounds with a hit. Of some 83,000 tested, about 20% had one in any assay.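 Single-dose data. Exposure time 48 hours. Values below 10 considered active.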 Unmarked numbers belong to inactive results. Activity calls are given as the source filed them.

What follows are compounds tested on SF-268 CNS (assay: NCI-60 one-dose screen, 48 h (100 = growth as untreated, 0 = no growth, -100 = all killed)). Settings: 10 µM unless noted.
For COC(=O)c1ccc2c(c1)C(=O)c1c-2n(CCCN)c(=O)c2cc([N+](=O)[O-])ccc12, the growth was -87.2% (active). Compound O=C(Nn1c2c(sc1=Nc1ccccc1)C(=O)c1ccccc1C2=O)c1cc2ccc1CCc1ccc(cc1)CC2 has a growth of 67.7%. With O=C(CN1C(=O)CCC1=O)Nc1ncc(Cc2ccc(F)cc2)s1 the growth was 91.2%. For Nc1ncnc2c1N=C(c1ccc(Cl)cc1)CC(c1ccc3c(c1)OCO3)N2 (stereo not given), the growth was 91.1%. N#C/C(=C/c1ccc([N+](=O)[O-])cc1)n1nnc2cc(F)c(F)cc21 showed a growth of 90.5%. In the case of COc1ccc(C(=O)Nc2ncc(Cc3ccc(F)cc3)s2)cc1, the growth is reported as 50.6%. CCN1CCN(Cc2cn(CC(=O)Nc3ccc4c(ccn4Cc4ccccc4)c3)nn2)CC1 gave a growth of 95.9%. With CCOC(=O)C1=C(NC)OCC1=O the growth was 98.6%. For CC(=O)c1cc(O)c2ccccc2c1O, the growth was 124%. For CC1(C)CC[C@]2(c3nnc(-c4ccncc4)o3)CC[C@H]3C(=CC[C@H]4[C@@]3(C)CC[C@H]3C(C)(C)C(=O)CC[C@]43C)[C@@H]2C1, the growth was 81.4%. CC(C)(C)n1cc(-c2ccnc(NCCCNS(=O)(=O)c3ccc(F)cc3)c2)c(-c2cccc(F)c2)n1 gave a growth of 74.3%. Work on COc1cc(CNS(=O)(=O)c2ccc(C)cc2)ccc1OCc1cn(-c2ccc(Br)cc2)nn1 yielded a growth of 93.8%. For Cc1ccc(-c2csc(NC(=O)CN3CCN(c4cc5c(cc4F)c(=O)c(C(=O)O)cn5C4CC4)CC3)n2)cc1, the growth was 23.2%. Work on CCCCCCCCCCCCCCCCCCOc1ccccc1CC(=O)OCC[N+]1(C)CCCC1 yielded a growth of 20.7%. With COc1ccc(-c2nc(/C=C3\SC(=NCc4ccccc4)NC3=O)c3ccccn23)cc1 the growth was -37.4% (active). COc1ccc2c3c([nH]c2c1)C(=O)c1nc(C)ccc1C3=O gave a growth of 69.5%. CN(CCOc1ccc(C#N)cc1)CCOc1ccc(C#N)cc1 was tested, and the growth was 103%. Compound CCN1C(=O)N(CC)C2C1NN=c1s/c(=C\c3cccc([N+](=O)[O-])c3)c(=O)n12 (stereo not given) has a growth of 54%. O=C(CCCCCCN1CC(=O)N2[C@H](c3cc(Br)cs3)c3[nH]c4ccccc4c3C[C@H]2C1=O)NO gave a growth of 66.8%. Cc1ccc(/C=C2\CN(C(=O)OC(C)(C)C)C/C(=C\c3ccc(C)cc3)C2=O)cc1 showed a growth of 49.1%. Work on CN(C)CCNC(=O)c1cccc(-c2cnc3ccc(-c4ccc5c(c4)OCO5)nn23)c1 yielded a growth of 76.7%. Cn1c(=O)c2c(nc(NC3=NS(=O)(=O)c4ccccc43)n2CC(=O)N2CCc3ccccc32)n(C)c1=O was tested, and the growth was 97.5%. For Cc1ccc(NC(=S)NNC(=S)NNc2ccccc2)cc1C, the growth was 55.1%. With C=CCn1c(SCC(=O)Nc2ccc(C(=O)/C=C/c3cc4cc(OC)ccc4nc3Cl)cc2)nnc1-c1ccc(Br)cc1 the growth was 76%. CCCC(=O)NC(c1ccc2c(c1)OCO2)c1ccc2cccnc2c1O (stereo not given) was tested, and the growth was 15.8%. Compound c1ccc(C2=NN[C@H](c3cn(-c4ccccc4)nc3-c3ccccc3)C2)cc1 has a growth of 52%. C[C@@H]1CCC[C@H]1CC(N)C(=O)O (stereo not given in full) gave a growth of 105%. For O=C1c2cccnc2C(=O)c2c1c(C(=O)NCCCN1CCCCC1)c1ccccn21, the growth was -13% (active). CCCCCCCCn1ccc2cc(NC(=O)Cn3cc(CN4CCCCC4)nn3)ccc21 gave a growth of 21.3%. Work on COC(C(=O)[C@@H](O)[C@@H](C)O)[C@@H]1Cc2cc3cc(O[C@H]4C[C@@H](O[C@H]5C[C@@H](O)[C@H](O)C(C)O5)[C@H](O)C(C)O4)c(C)c(O)c3c(O)c2C(=O)[C@H]1O[C@H]1C[C@@H](O[C@H]2C[C@@H](O[C@H]3C[C@@H](O)[C@H](OC)C(C)O3)[C@@H](O)C(C)O2)[C@H](O)C(C)O1 (stereo not given in full) yielded a growth of 14.2%. CCCCN1C(=O)/C(=c2\sc3n(c2=O)C2C(NN=3)N(CC)C(=O)N2CC)c2ccccc21 (stereo not given) was tested, and the growth was 42.5%. With COc1ccc2c(O)c(/C=C3\N=Nc4ncccc43)oc2c1C[C@H]1CCNC[C@H]1F the growth was -5.68% (active). COc1ccc2c(O)c(/C=C3\N=Nc4ccccc43)oc2c1C[C@@H]1CCNC[C@H]1F was tested, and the growth was 50.3%. For COc1ccc(N2CCC(=O)NC2=S)cc1, the growth was 99.8%. With CC(=O)OCc1nc(C#N)c(N(C)C)o1 the growth was 99.6%.
